HP1b binding inh – blocks HP1-beta chromodomain binding to methylated histone tails. P83916. AlphaScreen HP1-beta / biotin-H3K9me3 peptide binding. Potency, µM (doses to about 114 µM), for inactives: at the highest dose activity change, negative = inhibition, actives largely listed as inhibitors. actives 0.56% (n = 390,000). AID 540317; note: nearly all actives have a fitted effect of over 70% in size
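HP1-beta protein (50 nM final) preincubated 30 min at room temperature with biotinylated H3(1-18)K9me3 peptide (50 nM) in PBS pH 7.4, 0.01% Tween-20, then compound added for 30 min. AlphaScreen streptavidin donor/nickel chelate acceptor beads (10 ug/mL final), 30 min dark, luminescence read.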
BAZ2B inh – BAZ2B (human) inhibition; AlphaScreen BAZ2B-H3K14Ac peptide displacement; AID 504333; Q9UIF8; actives 4.4% (n = 360,000); Potency, µM (highest dose often 114 µM), inactives show top-dose activity change, negative = inhibition, hits mostly inhibitors; note: % is set by controls: 0 for no effect and ±100 for the full control effect; nearly all actives have a fitted effect of over 60% in size
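AlphaScreen displacement of biotin-H3(5-23)K14Ac peptide (50 nM final) from BAZ2B (50 nM final) in PBS pH 7.4, 0.01% Tween-20; complex preformed 30 min RT, then compounds (top 110 uM) 30 min RT, beads 20 min dark.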
JMJD2A Tudor – inhibitors of human JMJD2A Tudor domain | Potency, µM (series often up to 114 µM), for inactives: at the top dose activity change, negative = inhibition, actives largely listed as inhibitors | actives 4.4% (n = 390,000) | AlphaScreen JMJD2A-Tudor / H3K4me3 peptide binding | AID 504339; note: % is set by controls: 0 for no effect and ±100 for the full control effect; nearly all actives have a fitted effect of over 50% in size
L3MBTL1 inh – blocks human L3MBTL1 | Q9Y468 | AlphaScreen L3MBTL1–H3K9me1 peptide binding | Potency, µM (series often up to 57.1 µM), for the others: at the top dose activity, negative = inhibition, actives largely listed as inhibitors | actives 0.66% (n = 230,000) | AID 485360; note: % is set by controls: 0 for no effect and ±100 for the full control effect; nearly all actives have a fitted effect of over 60% in size
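AlphaScreen assay: L3MBTL1 (50 nM final) was preincubated 30 min at room temperature with biotinylated H3(1-15)K9me1 peptide (75 nM final), then 30 min with library compounds; streptavidin donor and nickel chelate acceptor beads (10 ug/mL final) added, 30 min dark.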
G9a block – blocks human histone lysine methyltransferase G9a. Q96KQ7. G9a H3K9 monomethylation, AlphaScreen, 2 h. Potency, µM (titrated, usually from 102 µM), inactives show at the highest dose activity, negative = inhibition, actives largely listed as inhibitors. actives 8.8% (n = 350,000). AID 504332; note: % is set by controls: 0 for no effect and ±100 for the full control effect; nearly all actives have a fitted effect of over 75% in size
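Compounds were preincubated with 20 nM G9a for 15 min, after which biotinylated H3K9 peptide (500 nM) and SAM (20 uM) started a 2 h room-temperature reaction. Monomethylated product was quantified by antibody-based AlphaScreen chemiluminescence.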
An asterisk follows results filed as active; ? = inconclusive; nt = no result shown; ! = a repeat was not active; [ ] = dose if it differs, or a comment. The list is not random: actives were taken first. Their share in the collection is about 11%. Calls come from the whole dose curve; as a rule, active = well fitted inhibition curve with a large enough effect; inconclusive = small, poorly fitted or top-dose-only effect; inactive = no such curve, though single readings can be large or run the other way. Potency is the fitted concentration of half-maximal effect.

SMILES	HP1b binding inh	BAZ2B inh	JMJD2A Tudor	L3MBTL1 inh	G9a block
COC(=O)CCCCCCCCCC[N+]1(C)CCCCC1	13.1%	-35.5%	?	14.2%	15.8µM*
CCN1CCN(C(=O)c2ccc(CNS(=O)(=O)c3cccc(OC)c3)cc2)CC1	18.9%	?	-11.0%	nt	44.7µM*
CSc1ccc(N/N=C(/C#N)S(=O)(=O)C(C)(C)C)cc1	?	?	-25.6%[11.4 µM]	nt	50.1µM*
COc1ccc(C2=CC3=C(Br)C(=O)C(C)(OC(=O)c4cccs4)C(=O)C3=CO2)cc1 (centres undefined)	?	nt	28.2µM*	nt	nt
CCN(Cc1ccccc1)Cc1c(O)ccc2oc(C)c(C(=O)Nc3ccccc3C)c12	-2.5%	-22.6%	-29.2%	nt	?
Cc1ccc(S(=O)(=O)CCNC(=O)Cc2ccccc2)cc1	-2.6%	-12.2%	20µM*	4.6%	1.7%
COc1cc(/C=C2/SC(=S)N(c3c(C)n(C)n(-c4ccccc4)c3=O)C2=O)ccc1O	?	44.7µM*	?	-7.2%	6.5%[12.7 µM]
CCN(CC)C(=O)c1ccc2c(c1)N(Cc1ccc(C(F)(F)F)cc1)C(=O)c1ccccc1S2	28.0%	nt	-27.7%	nt	-13.9%[59 µM]
COc1cccc(-c2nc(NC3CCCC3)c3ccccc3n2)c1O	-16.3%	35.5µM*	?	nt	?
CC(C)c1nnc(NC(=O)CCS(=O)(=O)c2nc(-c3cccs3)cc(C(F)(F)F)n2)s1	29.6%	89.1µM*	-23.5%	-9.8%	1.78µM*
CCc1ccccc1NC(=O)Nc1cc(C(=O)NCc2ccc(OC)cc2)ccc1N1CCCC1	56.5%	15.1%	-2.6%	nt	34.1%[59 µM]
COc1ccccc1N1CCN(C(CNC(=O)C(=O)NCCCN(C)C)c2cccnc2)CC1 (centres undefined)	39.3%	3.4%	1.6%	nt	1.8%[59 µM]
FC(F)Sc1ccc(N=C2NN=C(c3ccc4c(c3)OCCO4)CS2)cc1	?	-6.8%	-23.2%	-11.7%	nt
CN1CCN(CC(=O)O)CC1	1.6%	?	?	nt	35.5µM*
OCc1ccccc1O	nt	nt	nt	nt	-31.4%[2.33 µM]
COc1cc(/C=C/c2nc(C#N)c(N3CCN(C)CC3)o2)cc(OC)c1OC	38.4%	-2.9%	-8.2%	nt	5.4%[59 µM]
CCOCCc1nn2c(=O)cc(COC(=O)c3ccc4c(c3)OCO4)nc2s1	98.3%	2.9%	-21.7%	nt	10.7%[59 µM]
Cc1cc(C)c(C)c(OCCNCc2ccccc2)c1	-7.6%	20µM*	3.55µM*	-1.4%	11.2µM*
Cc1ccccc1-c1nc(CS(=O)(=O)CC(=O)N2CCN(c3ccccc3)CC2)c(C)o1	0.9%	?	-27.9%	nt	?
c1ccc(-c2cnc(CSc3nnc4ccccn34)o2)cc1	30.9%	1.5%	-11.0%	29.7%[11.4 µM]	10µM*
CC(=O)c1ccc(-n2c(CCC(=O)O)ccc2-c2ccc(Br)cc2)cc1	-8.4%	?	?	nt	39.8µM*
CCC(c1nnnn1Cc1ccc(OC)cc1)N1CCN(c2ccc(OC)cc2)CC1 (centres undefined)	?	35.5µM*	?	-20.4%	nt
Cc1ccc(-c2nnc(Nc3ccc(Br)cc3)c3ccccc23)cc1S(=O)(=O)N1CCOCC1	16.1%	4.4%	-16.3%	nt	-7.8%[59 µM]
Cc1ccc(S(=O)(=O)CCN2CCN(c3ccccc3)CC2)cc1	13.4%	-0.2%	1.3%	nt	1.3%
Cc1ccc(Cl)c(OCCCCN(C)Cc2ccccc2)c1	-35.8%	-34.8%	2.82µM*	3.7%	10µM*
SMILES	HP1b binding inh	BAZ2B inh	JMJD2A Tudor	L3MBTL1 inh	G9a block
O=C(O)c1ccccc1C(=O)NCC(O)c1ccccc1 (centres undefined)	37.9%	1.4%	-4.1%	-2.7%	7.94µM*
CC1=NN(c2ccccc2)C(=O)/C1=C/c1ccc(Cl)cc1	?	?	?	?	39.8µM*
COc1ccc(Cl)cc1NC(=O)Cn1ccn(Cc2ccc(C)cc2)c(=O)c1=O	24.7%	-12.5%	-28.9%	nt	?
O=C(NCCNC1CCC(c2ccccc2)CC1)c1ccc(F)cc1 (centres undefined)	?	25.1µM*	5.62µM*	-1.8%	?
CC(C)(C)OC(=O)NCC1CCN(S(=O)(=O)Cc2ccccc2)CC1	31.6%	1.0%	-4.3%	nt	-8.4%
COc1ccc(CNC(=O)c2cc(-c3cccs3)nc3ccccc23)c(OC)c1	29.4%	1.9%	-8.2%	nt	-34.8%[59 µM]
CN1CCc2c(sc(NC(=O)c3ccc([N+](=O)[O-])o3)c2C(N)=O)C1	-29.6%	35.5µM*	?	nt	35.5µM*
